From PubChem BioAssay
G9a block: G9a (human) methyltransferase inhibition; Q96KQ7; G9a H3K9 monomethylation, AlphaScreen, 2 h; Potency, µM (top dose mostly 102 µM), usual class: inhibitors; 8.8% of 350,000 active; AID 504332; note: nearly all actives have a fitted effect of over 75% in size
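Compounds were preincubated with 20 nM G9a for 15 min, after which biotinylated H3K9 peptide (500 nM) and SAM (20 uM) started a 2 h room-temperature reaction. Monomethylated product was quantified by antibody-based AlphaScreen chemiluminescence.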
HP1b binding inh: blocks HP1-beta chromodomain binding to methylated histone tails. P83916. AlphaScreen HP1-beta / biotin-H3K9me3 peptide binding. Potency, µM (titrated, usually from 114 µM), actives largely listed as inhibitors. 0.56% of 390,000 active; note: nearly all actives have a fitted effect of over 70% in size
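AlphaScreen: HP1-beta (50 nM) preformed 30 min with biotin-H3(1-18)K9me3 peptide (50 nM) in PBS pH 7.4, 0.01% Tween-20. Compound added for 30 min at RT, then streptavidin donor/nickel chelate acceptor beads (10 ug/mL) for 30 min.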
BAZ2B block: BAZ2B (human) inhibition; AlphaScreen BAZ2B-H3K14Ac peptide displacement; Potency, µM (top dose mostly 114 µM), usual class: inhibitors; 4.4% of 360,000 active; note: nearly all actives have a fitted effect of over 60% in size
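BAZ2B (50 nM) with biotin-H3(5-23)K14Ac peptide (50 nM) in PBS pH 7.4, 0.01% Tween-20, preformed 30 min, then compound 30 min at room temperature; top concentration 110uM. AlphaScreen streptavidin donor/nickel chelate acceptor beads (10 ug/mL final), 20 min dark, signal read.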
Sfp PPTase inh: Sfp phosphopantetheinyl transferase inhibition | Q9F4F7 | Biochemical Sfp PPTase activity, qHTS | Potency, µM, hits mostly inhibitors | 3.5% of 310,000 active | AID 1490;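 note: the enzyme is Sfp with the accession as filed and its product quenches rhodamine fluorescence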
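Fluorescence-quenching assay with 15 nM Sfp, 5 uM rhodamine-CoA and 12.5 uM BHQ-2-labelled ybbR peptide in pH 7.6 Hepes/MgCl2 buffer. Enzyme was pre-incubated with compound for 15 min at room temperature. Rate was taken from the 30-min fluorescence change (525/598 nm).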
JMJD2A Tudor: inhibitors of human JMJD2A Tudor domain; AID 504339; Potency, µM (series often up to 114 µM), most hits filed as inhibitors; 4.4% of 390,000 active; AlphaScreen JMJD2A-Tudor / H3K4me3 peptide binding; note: nearly all actives have a fitted effect of over 50% in size
Large screens that a line does not name were inactive; ! = not confirmed by another sample. Hits are enriched below; roughly 12% of the tested compounds scored in any of these assays. Calls come from the whole dose curve; as a rule, active = well fitted curve in the direction sought with a large enough effect; inconclusive = small, poorly fitted or top-dose-only effect, or another doubt; inactive = no such curve, though single readings can be large; an effect the other way counts as inactive or inconclusive.

CC(=O)c1ccc(Nc2nc(-c3cccnc3)cs2)cc1	none
O=C1NC(=NCc2ccccc2)S/C1=C/c1ccc(O)cc1	BAZ2B block inconclusive, Sfp PPTase inh 25µM
O=C(CSc1ncn(-c2ccccc2)n1)Nc1nc2c(s1)CCCC2	HP1b binding inh inconclusive, BAZ2B block 45µM, Sfp PPTase inh inconclusive, JMJD2A Tudor 50µM
C=CC[C@@H](CC(=O)N[C@@H](CO)Cc1ccccc1)C(=O)NC[C@H](OC(=O)[C@@H](CC=C)Cc1ccc(F)cc1)c1ccccc1	none (no result: G9a block, BAZ2B block, Sfp PPTase inh)
CCOC(=O)c1c(NC(=O)CSc2nnc(-c3ccncc3)n2Cc2ccco2)sc(C(C)=O)c1C	none (no result: G9a block, BAZ2B block, Sfp PPTase inh)
N#Cc1ccc2c(c1)C[C@]1(CCCCN3C(=O)c4ccccc4C3=O)Oc3c(c(=O)oc4ccccc34)C2O1	none (no result: HP1b binding inh, JMJD2A Tudor)
Cc1ccc(S(=O)(=O)/N=C2/NC(=O)/C(=C\c3ccccc3)S2)cc1	none (no result: G9a block, BAZ2B block, Sfp PPTase inh)
CCOC(=O)c1cc2c(=O)n3ccccc3nc2n(Cc2ccco2)c1=NC(=O)c1ccccc1OC	Sfp PPTase inh 35µM, JMJD2A Tudor inconclusive
Cc1cccc(-c2nnc(NC(=O)c3ccc(Cl)cc3)o2)c1	G9a block 8.91µM
COCCCNC(=O)c1c[nH]c2ccc(S(=O)(=O)N3CCC(C)CC3)cc2c1=O	none
Cc1cccc(NC(=S)N/N=C/c2c[nH]c3ccccc23)c1	HP1b binding inh inconclusive, BAZ2B block 50.1µM, JMJD2A Tudor inconclusive
CCc1[nH]nc2c1C(C1C=CCCC1)C(C#N)=C(N)O2 (stereo not drawn)	none
O=C(COc1ccccc1)Nc1sc2c(c1C(=O)Nc1ccccc1Cl)CCCCC2	G9a block inconclusive (no result: Sfp PPTase inh)
O=C(Cn1nc2ccccc2n1)N/N=C/c1cc([N+](=O)[O-])ccc1O	G9a block inconclusive, BAZ2B block 11µM, JMJD2A Tudor inconclusive
CCn1cc(S(=O)(=O)c2ccccc2)c(=O)c2cc(C)ccc21	none (no result: Sfp PPTase inh)
CC(C)=CC1C(C(=O)Nc2ccc(S(=O)(=O)N3CCOCC3)cc2)C1(C)C (stereo not drawn)	none (no result: Sfp PPTase inh)
CCC1CCC(C(=O)NC(C(=O)NCCc2ccc(S(N)(=O)=O)cc2)C(C)C)CC1 (stereo not drawn)	none
COc1ccc2c(c1)O[C@@H](c1cccc(C(F)(F)F)c1)[C@H](OC(=O)NCc1ccco1)C2=O	none (no result: G9a block, HP1b binding inh, BAZ2B block, JMJD2A Tudor)
COc1ccc(/C=N/NS(=O)(=O)c2ccc(C)cc2)cc1OC(=O)c1ccccc1	BAZ2B block 79µM
CCOc1ccc(CNC(=O)CCC(=O)N2CC3CCCN3c3ccccc32)cc1 (stereo not drawn)	HP1b binding inh inconclusive, BAZ2B block 50µM, JMJD2A Tudor inconclusive (no result: Sfp PPTase inh)
Cc1ccc(-c2cc(-c3ccc(F)cc3)c(C#N)c(N)n2)o1	G9a block 8.9µM, Sfp PPTase inh inconclusive, JMJD2A Tudor 40µM
Cc1ccc(OCC(=O)N/N=C/c2ccco2)cc1	none
Cc1cc(C(=O)OCC(=O)Nc2sc3c(c2C#N)CCC(C)C3)c2ccccc2n1 (stereo not drawn)	G9a block 45µM, Sfp PPTase inh inconclusive
O=[N+]([O-])C1=CC=C2C(=NC3(CCCCC3)N2O)C1=NCCc1ccccc1	G9a block 7.1µM
O=C(CCN1CCN(Cc2ccccc2)CC1)Nc1ccc(OCc2ccccc2)cc1	G9a block inconclusive, BAZ2B block inconclusive, JMJD2A Tudor inconclusive
COc1cccc(-c2ncc3ccccc3c2COC(=O)c2cccs2)c1	none (no result: Sfp PPTase inh)
COC1=NC(=C(c2ccccc2)c2ccccc2)OC1=O	none (no result: G9a block, BAZ2B block, Sfp PPTase inh)
CCc1cc2c(SCC#N)ncnc2s1	JMJD2A Tudor inconclusive (no result: G9a block)
Cc1ccc(N(CC(=O)N2CCOCC2)S(=O)(=O)c2ccccc2)cc1	none
O=C(CCC(=O)OCC(=O)c1ccccc1)Nc1cccc2cccnc12	none
CCSCc1nnc(SCC(=O)c2ccc(OC)cc2)n1C	G9a block inconclusive, JMJD2A Tudor 50.1µM
O=C(NCc1ccccc1Cl)c1ccc2c(c1)NC(=O)C(CS(=O)(=O)Cc1ccc(Cl)cc1)N2 (stereo not drawn)	G9a block 28µM, JMJD2A Tudor inconclusive (no result: Sfp PPTase inh)
CCOc1ccccc1Nc1nc(-c2sc(NC(=O)c3cccc(Cl)c3)nc2C)cs1	G9a block 40µM, HP1b binding inh inconclusive, BAZ2B block inconclusive, JMJD2A Tudor inconclusive
O=C1OC(c2ccccc2)(c2cc(Br)c(O)c(Br)c2)c2ccccc21 (stereo not drawn)	none (no result: G9a block, BAZ2B block, Sfp PPTase inh)
C/C(NCCCn1ccnc1)=C(\C#N)C(N)=O	BAZ2B block inconclusive
COc1ccc(CNS(=O)(=O)c2csc(C(N)=O)c2)cc1OC	JMJD2A Tudor 32µM!
O=C(CN1CCCCCCC1)N/N=C/c1ccc(F)cc1F	G9a block 22.4µM, HP1b binding inh inconclusive, JMJD2A Tudor inconclusive
CC(C)NC(=O)c1ccccc1NC(=O)CCc1ccccc1	none
CC(C)(O)C#Cc1ccc(C(=O)N2CCN(C(=O)c3ccco3)CC2)cc1	none
COc1cc2c(cc1OC)C1OC(c3ccsc3)(C2)Oc2cc(C)oc(=O)c21 (stereo not drawn)	BAZ2B block inconclusive (no result: G9a block, HP1b binding inh, JMJD2A Tudor)
COCCn1c(-c2ccc(OC)cc2)cnc1SCC(=O)Nc1ccc(OC)cc1OC	G9a block inconclusive, BAZ2B block 45µM
COc1ccc(NC2=C3CCCC=C3N(c3ccc(OC)cc3)C2=O)cc1	G9a block 40µM, JMJD2A Tudor inconclusive
COc1cccc(N2CCN(C(=O)CN(c3cc(C)cc(C)c3)S(=O)(=O)c3c(C)noc3C)CC2)c1	BAZ2B block inconclusive (no result: G9a block)
COc1ccc(NC(=O)CS(=O)CC(=O)Nc2ccc(F)cc2F)cc1 (stereo not drawn)	none
S=c1[nH]nc(-c2n[nH]c3c2CCC3)n1/N=C/C=C/c1ccco1	BAZ2B block inconclusive, Sfp PPTase inh 11.2µM, JMJD2A Tudor 5.01µM (no result: G9a block)
CCOc1ccc(-c2c(C#N)c(N)nc3sc(C(=O)c4ccccc4)c(N)c23)cc1	none
OCCNCCCCOc1cccc(Br)c1	none
O=C(O)c1cc(-c2ccc(/C=N/Nc3ccc([N+](=O)[O-])cn3)o2)ccc1Cl	G9a block 79.4µM, HP1b binding inh inconclusive, Sfp PPTase inh 44.7µM, JMJD2A Tudor 39.8µM (no result: BAZ2B block)
CCCc1nnc(NC(=O)C2CCN(C(=O)c3ccco3)CC2)s1	none
Cc1nc(-c2ccccc2)sc1-c1ccc(SCC(=O)NCc2ccccc2Cl)nn1	none (no result: Sfp PPTase inh)
Nc1nc(SCC(=O)Nc2ccccc2)[nH]c(=O)c1NC(=O)c1cccs1	none
COc1cccc2nc3cc(C)c(C)cc3nc12	Sfp PPTase inh inconclusive
COc1ccc(-c2csc(-c3cccnc3)n2)cc1C	Sfp PPTase inh 50.1µM
COc1ccc(S(=O)(=O)Nc2ccc(-n3cccc3)cc2)cc1	G9a block 50µM, HP1b binding inh 45µM, BAZ2B block 71µM, JMJD2A Tudor 56µM
COc1ccc(N2CCN(C(=O)CSc3ncccc3-c3nc4ccccc4[nH]3)CC2)cc1	G9a block 25.1µM, BAZ2B block inconclusive, JMJD2A Tudor inconclusive
Cc1nc2sc(C(c3ccco3)N3CCC(Cc4ccccc4)CC3)c(O)n2n1 (stereo not drawn)	G9a block inconclusive, Sfp PPTase inh 35µM, JMJD2A Tudor inconclusive
